Compound activity: PubChem, The Scripps Research Institute Molecular Screening Center
GPR151 activ: activators of human GPR151, primary screen, cell-based, PathHunter beta-arrestin, luminescence; 650,000 tested, 1% active; activation, % at 11.2 µM; PathHunter beta-arrestin GPR151 cells; in the data active = activation above about 4.9%;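 note: 0% = median of compound wells and 100% = cells with positive control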
MITF inh: MITF inhibitors, primary screen, biochemical, AlphaScreen, human. Microphthalmia-associated transcription factor (Homo sapiens), O75030. AID 1259374, 2018. 650,000 tested, 0.91% active. AlphaScreen MITF homodimerization, bead proximity signal. inhibition, % at 2.6 µM; in the data active = inhibition above about 50%;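 note: 0% = vehicle wells with protein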
TEAD-YAP block: TEAD-YAP interaction inhibition, primary screen, TEAD-YAP interaction inhibitor project, luminescence, HEK-TIYL cells; TEAD-Gal4/YAP UAS-luciferase luminescence; inhibition, % at 9.12 µM; 640,000 tested, 1.4% active; AID 1259422, 2018; in the data active = inhibition above about 32%;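 note: 0% = median of test compound wells and 100% = reference inhibitor wells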
FBW7 act: FBW7 E3 ligase activators, primary screen, biochemical, AlphaScreen, human | normalized activity (activation), % at 26.1 µM | AlphaScreen FBW7–phospho-cyclin E peptide binding, activator screen | F-box/WD repeat-containing protein 7 (Homo sapiens), Q969H0 | 650,000 tested, 0.13% active; in the data active = normalized activity above about 1.9%;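 note: purified mutant Fbw7 with reduced substrate affinity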
GPR151 confirm: GPR151 activators, triplicate retest, confirmation, cell-based, PathHunter beta-arrestin, luminescence | shares compounds with GPR151 activ | 6,700 tested, under 10 active | AID 1508609, 2020 | GPR151 PathHunter beta-arrestin cells, 90 min; % of EA-reagent control over plate median | activation, % at 11.2 µM;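 active = mean percent activation across replicates above the confirmation screen cutoff of 4.91%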
GPR119 ag: GPR119 activators in beta-arrestin cells, counter-screen for GPR151 activator project, cell-based, PathHunter beta-arrestin, luminescence, triplicate; shares compounds with GPR151 activ; 90 min; 0 = compound-well median, 100 = enzyme-acceptor control; activation, % at 11.2 µM; 6,700 tested, 0.3% active; AID 1508611, 2020;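 active = mean percent activation in the counterscreen above 29.09%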;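 note: counterscreen on off-target GPR119 to flag nonselective hits from the GPR151 activator screen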
* = called active by the depositor. The list is not random: actives were taken first. Their share in the collection is about 3.5%.

How did Cc1cccc(N2CCN(C(=O)c3ccc(N4CCCC4=O)cc3)CC2C)c1 (configuration not stated) do in these assays?
GPR151 activ: 0.3; MITF inh: -1.9; TEAD-YAP block: -1.7; FBW7 act: -0.1

How did O=C(c1c(-c2ccccc2)oc2ccc(O)cc12)N1CCCCC1 do in these assays?
GPR151 activ: 4.9*; MITF inh: -6.2; TEAD-YAP block: -3.5; FBW7 act: 0.1; GPR151 confirm: -0.7; GPR119 ag: -7.3

How did O=C1C=Cc2ccc(N3CCOCC3)c3cccc1c23 do in these assays?
GPR151 activ: 6.1*; MITF inh: 12.7; TEAD-YAP block: -13.2; FBW7 act: -0.3; GPR151 confirm: 0.0; GPR119 ag: 6.8

Results for Cc1ccc(N(CC(=O)NCCC2=CCCCC2)S(C)(=O)=O)cc1Cl ?
GPR151 activ: 15.4*; MITF inh: 17.6; TEAD-YAP block: 2.7; FBW7 act: -0.1; GPR151 confirm: 0.6; GPR119 ag: -8.1

What do the screens show for `CCOC(=O)c1sc(NC(=O)c2ccccc2OCC)c(C(=O)OCC)c1C`?
GPR151 activ: -0.1; MITF inh: -1.4; TEAD-YAP block: 0.6; FBW7 act: -0.2

What do the screens show for `CCCCC/C=C/C=C1/C(=O)C[C@H](O)[C@@H]1C/C=C\CCCC(=O)O`?
GPR151 activ: 5.6*; MITF inh: 14.9; GPR151 confirm: -0.4; GPR119 ag: -8.7

How did O=S(=O)(c1ccc(Nc2nccc(-c3cncc(N4CCOCC4)c3)n2)cc1)N1CCOCC1 do in these assays?
GPR151 activ: 0.1; MITF inh: -11.6; TEAD-YAP block: -7.7; FBW7 act: -0.2

Results for O=C1N[C@H](C(=O)N2Cc3ccccc3OC(c3ccccc3)C2)CS1 (some centres not stated) ?
GPR151 activ: 0.3; MITF inh: 7.5; TEAD-YAP block: -1.9; FBW7 act: 0.0

What do the screens show for `CCn1c(=O)n(-c2ccccc2C)c(=O)c2c3c(sc21)CN(C(C)=O)CC3`?
GPR151 activ: 9.0*; MITF inh: -0.4; TEAD-YAP block: -5.2; FBW7 act: -0.2; GPR151 confirm: -0.8; GPR119 ag: -9.7

What do the screens show for `COC1(OC)N=C(N)C2(C#N)C(c3ccc(Cl)cc3)C12C#N` (configuration not stated)?
GPR151 activ: -0.8; MITF inh: 16.9; TEAD-YAP block: -4.0; FBW7 act: -0.1

What do the screens show for `Cc1cc(-c2ccccc2)nc(SCC(=O)Nc2nnc(C)s2)n1`?
GPR151 activ: 0.1; MITF inh: -6.1; TEAD-YAP block: -4.9; FBW7 act: -0.1

What do the screens show for `c1coc(-c2nn3c(Cn4cnc5ccccc54)nnc3s2)c1`?
GPR151 activ: 0.5; MITF inh: -8.8; TEAD-YAP block: -6.2; FBW7 act: -0.1

How did Cc1ccc(C(=O)c2oc3ccc(NC(=O)c4ccco4)cc3c2C)cc1 do in these assays?
GPR151 activ: 7.8*; MITF inh: 9.4; TEAD-YAP block: 14.8; FBW7 act: 0.0; GPR151 confirm: 0.2; GPR119 ag: -5.1

How did Cc1ccc(S(=O)(=O)N(CC(O)Cn2nc(C)cc2C)c2cccc([N+](=O)[O-])c2)cc1 (configuration not stated) do in these assays?
GPR151 activ: 5.8*; MITF inh: 6.7; TEAD-YAP block: 9.7; FBW7 act: -0.1; GPR151 confirm: 2.6; GPR119 ag: 4.5

What do the screens show for `COC(=O)COc1ccc(CNC2CCCCCCC2)cc1`?
GPR151 activ: 5.4*; MITF inh: 0.1; TEAD-YAP block: 2.8; FBW7 act: -0.4; GPR151 confirm: 0.2; GPR119 ag: 4.0

What do the screens show for `CC1(C)CC(=O)c2sc(NC(=O)c3ccc(F)cc3)nc2C1`?
GPR151 activ: -2.8; MITF inh: 6.5; TEAD-YAP block: -54.8; FBW7 act: 0.0

What do the screens show for `COc1cc(OC)c(C(=O)OC(C)C(=O)NC(N)=O)cc1OC` (configuration not stated)?
GPR151 activ: 12.7*; MITF inh: 5.7; TEAD-YAP block: -4.0; FBW7 act: -0.1; GPR151 confirm: 0.6; GPR119 ag: 2.8

How did Nc1c(-c2ccccc2)cnc2c(-c3ccc(Cl)cc3)cnn12 do in these assays?
GPR151 activ: -1.5; MITF inh: 6.4; TEAD-YAP block: -22.4; FBW7 act: 0.5

What do the screens show for `c1ccc(-c2nc(NC3CC3)cc(-c3cccnc3)n2)cc1`?
GPR151 activ: 1.2; MITF inh: 17.0; TEAD-YAP block: 23.1; FBW7 act: 0.1

Results for CCCN1C(=O)/C(=C/c2ccc(C)o2)SC1=S ?
GPR151 activ: 4.9; MITF inh: -3.3; TEAD-YAP block: 0.5; FBW7 act: -0.3

How did COc1cccc(NC(=O)C2CCCN2S(=O)(=O)c2cccc3cccnc23)c1 (configuration not stated) do in these assays?
GPR151 activ: 7.3*; MITF inh: 5.0; TEAD-YAP block: -21.1; FBW7 act: 0.2; GPR151 confirm: 0.0; GPR119 ag: -0.2

What do the screens show for `OC(COc1ccccc1)CN1CCN(Cc2ccc3c(c2)OCO3)CC1` (configuration not stated)?
GPR151 activ: 8.4*; MITF inh: 15.1; TEAD-YAP block: 7.8; FBW7 act: 0.1; GPR151 confirm: -1.0; GPR119 ag: -8.5

Results for COc1ccc(C2C(C(C)=O)=C(O)C(=O)N2CCO)c(OC)c1 (configuration not stated) ?
GPR151 activ: 0.1; MITF inh: -7.0; TEAD-YAP block: -1.8; FBW7 act: -0.1

What do the screens show for `O=C(Nc1ccccc1)c1cccc(Br)c1`?
GPR151 activ: 0.5; MITF inh: 14.3; TEAD-YAP block: -25.1; FBW7 act: 0.0

How did COCCNC(=O)/C(C#N)=C/c1c(Oc2ccc(Cl)cc2)nc2c(C)cccn2c1=O do in these assays?
GPR151 activ: -1.5; MITF inh: 4.7; TEAD-YAP block: 4.6; FBW7 act: 0.2

Results for COc1cc(/C=N\NC(=O)c2ccc([N+](=O)[O-])cc2)ccc1OC(=O)c1ccco1 ?
GPR151 activ: 11.4*; MITF inh: 8.8; TEAD-YAP block: 1.0; FBW7 act: 0.2; GPR151 confirm: -0.9; GPR119 ag: -5.3

Results for CC(=O)N1CCc2c(sc(NC(=O)CSc3ccccc3)c2C(N)=O)C1 ?
GPR151 activ: 4.0; MITF inh: 13.1; TEAD-YAP block: -4.7; FBW7 act: 0.0

How did COc1ccccc1CN1C[C@@H]2C[C@@H](c3cccc(SC)c3)N3CCC[C@@]23C1=O do in these assays?
GPR151 activ: 6.5*; MITF inh: 8.2; TEAD-YAP block: -6.1; FBW7 act: -0.1; GPR151 confirm: -1.4; GPR119 ag: -20.7

How did CCOC(=O)c1ccccc1NC(=O)Nc1ccc(F)cc1 do in these assays?
GPR151 activ: 7.5*; MITF inh: -4.6; TEAD-YAP block: -1.5; FBW7 act: 0.1; GPR151 confirm: 0.0; GPR119 ag: 4.2
